Data published in publication PMC10338684.

Target: Helicase protein MOM1 (UniProt Q9M658)
Assay: mass-spectrometry hit list; affinity purification or IP with mass spectrometry

Sequence of UniProt Q9M658 (Q9M658 whole entry): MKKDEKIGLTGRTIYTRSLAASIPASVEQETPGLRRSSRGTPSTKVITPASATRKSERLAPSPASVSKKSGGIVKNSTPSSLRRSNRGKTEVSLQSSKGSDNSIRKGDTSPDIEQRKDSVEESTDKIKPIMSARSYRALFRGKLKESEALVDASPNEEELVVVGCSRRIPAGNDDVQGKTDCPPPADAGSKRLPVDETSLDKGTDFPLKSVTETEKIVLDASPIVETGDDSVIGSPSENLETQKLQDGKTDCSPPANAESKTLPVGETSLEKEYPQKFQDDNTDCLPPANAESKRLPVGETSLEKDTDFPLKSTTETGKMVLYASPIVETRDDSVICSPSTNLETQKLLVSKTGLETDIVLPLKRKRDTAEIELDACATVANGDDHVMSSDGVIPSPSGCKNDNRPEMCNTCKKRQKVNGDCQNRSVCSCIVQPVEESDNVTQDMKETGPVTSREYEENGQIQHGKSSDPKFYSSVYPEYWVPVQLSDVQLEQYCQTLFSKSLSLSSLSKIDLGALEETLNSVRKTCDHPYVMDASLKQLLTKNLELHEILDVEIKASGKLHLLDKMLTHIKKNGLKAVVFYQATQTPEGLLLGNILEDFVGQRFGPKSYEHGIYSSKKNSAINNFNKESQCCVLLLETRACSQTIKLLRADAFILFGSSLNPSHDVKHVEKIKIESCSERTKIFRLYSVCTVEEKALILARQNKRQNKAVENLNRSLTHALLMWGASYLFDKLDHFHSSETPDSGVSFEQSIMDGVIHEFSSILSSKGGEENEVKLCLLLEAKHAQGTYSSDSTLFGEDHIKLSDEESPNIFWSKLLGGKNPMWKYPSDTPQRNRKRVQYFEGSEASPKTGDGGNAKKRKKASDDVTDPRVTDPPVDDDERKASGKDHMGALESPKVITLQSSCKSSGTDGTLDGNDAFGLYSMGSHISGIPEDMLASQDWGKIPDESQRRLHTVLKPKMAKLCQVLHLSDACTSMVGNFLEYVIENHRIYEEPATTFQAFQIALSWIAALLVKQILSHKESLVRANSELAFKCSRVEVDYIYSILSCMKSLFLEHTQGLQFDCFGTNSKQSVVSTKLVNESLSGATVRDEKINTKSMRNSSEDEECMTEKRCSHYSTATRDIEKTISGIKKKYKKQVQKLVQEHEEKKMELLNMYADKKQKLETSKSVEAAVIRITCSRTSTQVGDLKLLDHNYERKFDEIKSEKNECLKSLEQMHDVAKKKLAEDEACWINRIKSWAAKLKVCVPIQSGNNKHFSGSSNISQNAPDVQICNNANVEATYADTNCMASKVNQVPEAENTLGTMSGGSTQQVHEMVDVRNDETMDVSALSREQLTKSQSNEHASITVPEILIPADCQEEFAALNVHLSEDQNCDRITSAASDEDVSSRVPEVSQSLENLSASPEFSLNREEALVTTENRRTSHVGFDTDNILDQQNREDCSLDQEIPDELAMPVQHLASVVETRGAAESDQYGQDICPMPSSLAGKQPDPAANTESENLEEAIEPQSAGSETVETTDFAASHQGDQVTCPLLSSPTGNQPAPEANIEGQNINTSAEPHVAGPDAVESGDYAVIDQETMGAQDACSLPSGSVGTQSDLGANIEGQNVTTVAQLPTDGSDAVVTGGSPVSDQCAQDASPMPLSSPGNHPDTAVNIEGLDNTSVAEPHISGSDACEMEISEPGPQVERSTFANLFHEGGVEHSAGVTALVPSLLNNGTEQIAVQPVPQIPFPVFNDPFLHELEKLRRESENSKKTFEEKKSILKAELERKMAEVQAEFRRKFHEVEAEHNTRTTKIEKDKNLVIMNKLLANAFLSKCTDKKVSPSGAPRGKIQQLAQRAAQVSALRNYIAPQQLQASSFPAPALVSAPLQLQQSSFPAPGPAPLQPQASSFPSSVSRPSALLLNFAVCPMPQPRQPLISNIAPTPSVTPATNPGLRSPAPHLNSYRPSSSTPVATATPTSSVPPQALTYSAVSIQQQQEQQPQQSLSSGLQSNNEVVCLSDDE

Listed as a hit, yes:
ASI1-immunoprecipitated protein 3, Q8RXT5
Protein MICRORCHIDIA 1, Q84WV6
DNA-directed RNA polymerases IV and V subunit 2, Q9LK40
E4 SUMO-protein ligase PIAL1, A0A0A7EPL0
Protein DEFECTIVE IN MERISTEM SILENCING 3, Q94A79
E4 SUMO-protein ligase PIAL2, F4JYG0
Protein RNA-directed DNA methylation 3, F4JW79
Lysine-specific demethylase JMJ14, Q8GUI6
Probable inactive lysine-specific demethylase JMJ19, Q8L7T6
Chromatin remodeling ATPase BRAHMA, Q6EVK6
Structural maintenance of chromosomes flexible hinge domain-containing protein GMI1, F4KFS5
Protein MICRORCHIDIA 6, Q56Y74
Chromatin structure-remodeling complex protein SYD, F4IHS2
DNA-directed RNA polymerase V subunit 1, Q5D869
PHD finger-containing protein 1, B3H578
